Here are results for one sequence from article PMC7862700, “An all-to-all approach to the identification of sequence-specific readers for epigenetic DNA modifications on cytosine”.

Holding throughout (test): DAPPL (digital affinity profiling via proximity ligation, sequencing); 10 mM Tris-HCl pH 7.5, 50 mM NaCl, 1 mM DTT, 4% glycerol, room temperature, 30 min; GST-TFs on glutathione beads, 16-mer random dsDNA library, 0.1% formaldehyde crosslink after washing; high values mean tight binding
For one assay, the target named is T1, FLI1 (Homo sapiens, UniProt Q01543 1-452).
T1 sequence: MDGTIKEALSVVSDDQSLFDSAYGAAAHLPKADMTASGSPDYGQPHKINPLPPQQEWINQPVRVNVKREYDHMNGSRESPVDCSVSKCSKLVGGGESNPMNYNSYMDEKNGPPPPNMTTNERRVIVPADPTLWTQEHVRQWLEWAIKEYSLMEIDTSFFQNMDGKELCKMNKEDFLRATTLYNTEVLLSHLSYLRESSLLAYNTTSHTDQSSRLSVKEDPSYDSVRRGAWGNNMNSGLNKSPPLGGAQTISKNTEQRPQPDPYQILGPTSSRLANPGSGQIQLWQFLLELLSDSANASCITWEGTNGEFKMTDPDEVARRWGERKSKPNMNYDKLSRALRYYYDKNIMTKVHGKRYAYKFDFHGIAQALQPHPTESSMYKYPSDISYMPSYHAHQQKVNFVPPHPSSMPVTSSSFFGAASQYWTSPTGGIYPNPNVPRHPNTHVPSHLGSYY
Conditions: protein: recombinant; tags: N-terminal GST; dsDNA, one strand shown. In short, it runs like this:
(§1)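 Binding signal is each hexamer's read frequency for a factor divided by its frequency in the tag-only sample. The factors were GST-fused human transcription factors from yeast, captured on glutathione beads, DNA-barcoded and pooled with that sample. Pools were incubated with 200 nmole of a random double-stranded 16-mer DNA library in Tris/NaCl/DTT/glycerol buffer at room temperature for 30 min, then washed, crosslinked with 0.1% formaldehyde, proximity-ligated with BsaI/T4 ligase (1 h, 37 °C), PCR-amplified and sequenced on an Illumina NextSeq500.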

The target in another assay is T2, ELK1 (Homo sapiens, UniProt P19419 1-428).
T2 sequence: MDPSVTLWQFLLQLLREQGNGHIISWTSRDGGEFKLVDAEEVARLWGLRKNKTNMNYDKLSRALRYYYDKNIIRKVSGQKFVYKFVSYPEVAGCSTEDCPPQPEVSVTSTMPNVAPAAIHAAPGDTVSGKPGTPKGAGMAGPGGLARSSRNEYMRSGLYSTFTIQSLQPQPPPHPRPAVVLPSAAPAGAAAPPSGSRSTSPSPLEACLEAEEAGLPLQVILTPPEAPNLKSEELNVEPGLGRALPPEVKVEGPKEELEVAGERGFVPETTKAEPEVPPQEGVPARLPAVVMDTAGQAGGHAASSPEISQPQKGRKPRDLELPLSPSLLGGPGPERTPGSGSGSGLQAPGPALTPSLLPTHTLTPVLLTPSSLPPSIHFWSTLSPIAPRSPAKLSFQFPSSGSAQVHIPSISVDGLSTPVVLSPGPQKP
Conditions: protein: recombinant; tags: N-terminal GST; dsDNA, one strand shown. In short, it runs like this: as §1

The target in another assay is T3, GABPA (Homo sapiens, UniProt Q06546 1-454).
T3 sequence: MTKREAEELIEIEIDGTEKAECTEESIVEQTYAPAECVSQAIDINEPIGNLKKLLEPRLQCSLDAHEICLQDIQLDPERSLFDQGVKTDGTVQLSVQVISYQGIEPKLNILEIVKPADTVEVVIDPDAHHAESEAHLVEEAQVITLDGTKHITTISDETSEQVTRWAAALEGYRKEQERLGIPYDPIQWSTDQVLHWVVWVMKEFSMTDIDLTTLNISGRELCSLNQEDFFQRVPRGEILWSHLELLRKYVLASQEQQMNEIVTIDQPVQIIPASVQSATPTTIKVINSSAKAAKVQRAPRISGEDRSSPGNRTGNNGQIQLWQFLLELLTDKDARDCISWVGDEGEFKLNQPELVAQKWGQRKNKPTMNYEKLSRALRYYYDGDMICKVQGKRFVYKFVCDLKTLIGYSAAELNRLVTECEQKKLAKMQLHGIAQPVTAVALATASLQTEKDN
The note with it: protein: recombinant; tags: N-terminal GST; dsDNA, one strand shown. The gist of the method:
as §1

For the next assay, the target named is T4, ERG (Homo sapiens, UniProt P11308 1-479).
T4 sequence: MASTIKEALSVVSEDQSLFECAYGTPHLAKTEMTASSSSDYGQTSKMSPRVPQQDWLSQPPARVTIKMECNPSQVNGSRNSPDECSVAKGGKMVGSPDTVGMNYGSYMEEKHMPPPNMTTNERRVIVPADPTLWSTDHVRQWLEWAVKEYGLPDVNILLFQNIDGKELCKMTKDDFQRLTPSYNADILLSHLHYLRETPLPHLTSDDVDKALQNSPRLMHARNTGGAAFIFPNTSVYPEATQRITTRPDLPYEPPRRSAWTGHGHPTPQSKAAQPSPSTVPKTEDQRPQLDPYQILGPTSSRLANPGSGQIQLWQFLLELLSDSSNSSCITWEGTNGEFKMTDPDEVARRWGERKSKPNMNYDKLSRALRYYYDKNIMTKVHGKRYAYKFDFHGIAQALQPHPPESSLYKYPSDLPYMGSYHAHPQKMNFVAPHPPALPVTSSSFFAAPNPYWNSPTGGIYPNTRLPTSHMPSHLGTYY
Conditions: protein: recombinant; tags: N-terminal GST; dsDNA, one strand shown. The gist of the method:
as §1

The next assay concerns the target ELF1 (Homo sapiens, UniProt P32519 1-619). Conditions: protein: recombinant; tags: N-terminal GST; dsDNA, one strand shown. In short, it runs like this:
as §1

A further assay has as its target T5, EHF (Homo sapiens, UniProt Q9NZC4 1-300).
T5 sequence: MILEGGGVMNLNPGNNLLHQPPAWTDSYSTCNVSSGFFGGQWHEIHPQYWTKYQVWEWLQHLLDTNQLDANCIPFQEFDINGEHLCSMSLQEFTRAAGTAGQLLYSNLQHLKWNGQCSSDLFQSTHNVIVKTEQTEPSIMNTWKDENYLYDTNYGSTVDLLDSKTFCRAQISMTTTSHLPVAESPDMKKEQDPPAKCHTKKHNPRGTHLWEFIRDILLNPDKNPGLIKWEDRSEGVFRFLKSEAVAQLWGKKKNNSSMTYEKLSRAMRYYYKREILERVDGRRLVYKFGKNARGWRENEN
The note with it: protein: recombinant; tags: N-terminal GST; dsDNA, one strand shown. The gist of the method: as §1

The target in another assay is SPI1 (Homo sapiens, UniProt P17947 1-270). The note with it: protein: recombinant; tags: N-terminal GST; dsDNA, one strand shown. In short, it runs like this: as §1
Another assay addresses SPIB (Homo sapiens, UniProt Q01892 1-262). Conditions: protein: recombinant; tags: N-terminal GST; dsDNA, one strand shown. The gist of the method:
as §1

A further assay addresses T6, ELK3 (Homo sapiens, UniProt P41970 1-407).
T6 sequence: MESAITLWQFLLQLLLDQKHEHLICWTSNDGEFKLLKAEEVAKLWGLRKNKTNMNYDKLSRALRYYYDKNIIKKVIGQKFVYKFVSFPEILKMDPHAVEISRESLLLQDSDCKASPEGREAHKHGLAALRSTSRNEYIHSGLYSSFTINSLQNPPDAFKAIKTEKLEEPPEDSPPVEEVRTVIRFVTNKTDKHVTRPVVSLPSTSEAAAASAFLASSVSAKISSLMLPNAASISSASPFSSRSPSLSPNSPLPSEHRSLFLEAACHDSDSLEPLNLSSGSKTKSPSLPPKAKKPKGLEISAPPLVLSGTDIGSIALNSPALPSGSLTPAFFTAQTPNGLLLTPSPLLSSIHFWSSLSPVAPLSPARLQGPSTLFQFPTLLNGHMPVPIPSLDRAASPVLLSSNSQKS
The note with it: protein: recombinant; tags: N-terminal GST; dsDNA, one strand shown. The gist of the method: as §1

Another assay concerns the target T7, FEV (Homo sapiens, UniProt Q99581 1-238).
T7 sequence: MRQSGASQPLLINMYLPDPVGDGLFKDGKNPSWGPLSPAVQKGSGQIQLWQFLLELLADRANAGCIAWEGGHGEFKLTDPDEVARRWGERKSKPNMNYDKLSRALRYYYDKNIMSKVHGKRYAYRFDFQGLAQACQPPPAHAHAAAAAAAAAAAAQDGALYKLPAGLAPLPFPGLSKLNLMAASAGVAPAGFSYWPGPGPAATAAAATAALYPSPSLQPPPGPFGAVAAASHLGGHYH
The note with it: protein: recombinant; tags: N-terminal GST; dsDNA, one strand shown. In short, it runs like this:
as §1

A further assay deals with ETV5 (Homo sapiens, UniProt P41161 1-510). The note with it: protein: recombinant; tags: N-terminal GST; dsDNA, one strand shown. The gist of the method: as §1
A further assay has as its target HSF1 (Homo sapiens, UniProt Q00613 1-529). Conditions: protein: recombinant; tags: N-terminal GST; chain copies: 3; dsDNA, one strand shown. The gist of the method:
as §1

The next assay addresses T8, SPIC (Homo sapiens, UniProt Q8N5J4 1-248).
T8 sequence: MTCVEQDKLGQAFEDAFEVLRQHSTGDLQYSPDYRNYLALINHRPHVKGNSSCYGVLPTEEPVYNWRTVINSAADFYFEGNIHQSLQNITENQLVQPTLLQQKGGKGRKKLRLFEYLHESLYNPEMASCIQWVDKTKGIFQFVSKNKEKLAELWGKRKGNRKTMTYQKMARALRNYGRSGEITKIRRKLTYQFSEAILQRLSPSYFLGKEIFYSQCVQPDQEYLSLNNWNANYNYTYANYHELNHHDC
Conditions: protein: recombinant; tags: N-terminal GST; dsDNA, one strand shown. The gist of the method: as §1

The target of the next assay is ELF4 (Homo sapiens, UniProt Q99607 1-663). The note with it: protein: recombinant; tags: N-terminal GST; dsDNA, one strand shown. The gist of the method:
as §1

The target in the next assay is T9, ELK4 (Homo sapiens, UniProt P28324-2 1-405).
T9 sequence: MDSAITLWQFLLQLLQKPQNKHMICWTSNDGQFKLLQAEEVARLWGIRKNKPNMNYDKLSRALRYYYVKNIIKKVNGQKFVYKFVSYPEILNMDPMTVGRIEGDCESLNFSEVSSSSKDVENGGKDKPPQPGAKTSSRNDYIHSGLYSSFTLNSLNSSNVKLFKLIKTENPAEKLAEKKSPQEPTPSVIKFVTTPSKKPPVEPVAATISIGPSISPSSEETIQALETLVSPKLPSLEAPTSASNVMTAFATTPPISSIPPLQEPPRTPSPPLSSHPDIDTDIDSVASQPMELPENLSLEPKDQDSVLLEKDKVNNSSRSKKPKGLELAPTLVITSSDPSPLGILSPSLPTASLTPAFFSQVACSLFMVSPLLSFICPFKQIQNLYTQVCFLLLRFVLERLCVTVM
The note with it: protein: recombinant; tags: N-terminal GST; dsDNA, one strand shown. The gist of the method:
as §1

The next assay addresses T10, ETV2 (Homo sapiens, UniProt O00321 1-342).
T10 sequence: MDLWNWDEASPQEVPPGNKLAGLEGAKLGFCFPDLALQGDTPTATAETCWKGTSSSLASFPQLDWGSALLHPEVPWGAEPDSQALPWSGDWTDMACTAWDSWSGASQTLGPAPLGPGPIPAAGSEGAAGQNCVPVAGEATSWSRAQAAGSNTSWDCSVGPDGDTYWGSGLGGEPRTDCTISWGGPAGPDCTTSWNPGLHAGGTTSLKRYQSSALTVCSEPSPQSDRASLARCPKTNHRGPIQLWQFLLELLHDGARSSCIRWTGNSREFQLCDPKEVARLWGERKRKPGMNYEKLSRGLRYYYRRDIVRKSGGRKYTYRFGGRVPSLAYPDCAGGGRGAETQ
The note with it: protein: recombinant; tags: N-terminal GST; dsDNA, one strand shown. The gist of the method: as §1

The next assay concerns the target T11, ELF3 (Homo sapiens, UniProt P78545 1-371).
T11 sequence: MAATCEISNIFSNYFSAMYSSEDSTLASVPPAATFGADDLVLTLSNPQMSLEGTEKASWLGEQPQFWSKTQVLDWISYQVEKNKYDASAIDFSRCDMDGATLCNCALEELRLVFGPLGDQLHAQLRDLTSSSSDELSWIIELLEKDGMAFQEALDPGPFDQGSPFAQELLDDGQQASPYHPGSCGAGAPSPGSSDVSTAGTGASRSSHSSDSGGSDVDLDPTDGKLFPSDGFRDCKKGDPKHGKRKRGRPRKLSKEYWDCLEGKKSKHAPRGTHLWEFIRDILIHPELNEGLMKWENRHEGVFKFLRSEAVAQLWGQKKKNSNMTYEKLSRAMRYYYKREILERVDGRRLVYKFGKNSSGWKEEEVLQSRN
The note with it: protein: recombinant; tags: N-terminal GST; dsDNA, one strand shown. The gist of the method: as §1

The target in the next assay is CRX (Homo sapiens, UniProt O43186 1-299). Conditions: protein: recombinant; tags: N-terminal GST; dsDNA, one strand shown. In short, it runs like this: as §1
A further assay addresses ETV1 (Homo sapiens, UniProt P50549 1-477). The note with it: protein: recombinant; tags: N-terminal GST; dsDNA, one strand shown. In short, it runs like this: as §1

Sequence of SPIB (Q01892 whole entry): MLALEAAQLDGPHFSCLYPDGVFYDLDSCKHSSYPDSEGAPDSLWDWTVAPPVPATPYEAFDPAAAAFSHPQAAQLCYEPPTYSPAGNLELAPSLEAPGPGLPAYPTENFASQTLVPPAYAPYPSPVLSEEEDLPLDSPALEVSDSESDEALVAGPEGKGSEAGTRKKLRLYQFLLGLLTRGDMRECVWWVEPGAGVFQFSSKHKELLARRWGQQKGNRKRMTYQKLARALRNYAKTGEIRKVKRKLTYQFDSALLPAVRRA
Sequence of ELF1 (P32519 whole entry): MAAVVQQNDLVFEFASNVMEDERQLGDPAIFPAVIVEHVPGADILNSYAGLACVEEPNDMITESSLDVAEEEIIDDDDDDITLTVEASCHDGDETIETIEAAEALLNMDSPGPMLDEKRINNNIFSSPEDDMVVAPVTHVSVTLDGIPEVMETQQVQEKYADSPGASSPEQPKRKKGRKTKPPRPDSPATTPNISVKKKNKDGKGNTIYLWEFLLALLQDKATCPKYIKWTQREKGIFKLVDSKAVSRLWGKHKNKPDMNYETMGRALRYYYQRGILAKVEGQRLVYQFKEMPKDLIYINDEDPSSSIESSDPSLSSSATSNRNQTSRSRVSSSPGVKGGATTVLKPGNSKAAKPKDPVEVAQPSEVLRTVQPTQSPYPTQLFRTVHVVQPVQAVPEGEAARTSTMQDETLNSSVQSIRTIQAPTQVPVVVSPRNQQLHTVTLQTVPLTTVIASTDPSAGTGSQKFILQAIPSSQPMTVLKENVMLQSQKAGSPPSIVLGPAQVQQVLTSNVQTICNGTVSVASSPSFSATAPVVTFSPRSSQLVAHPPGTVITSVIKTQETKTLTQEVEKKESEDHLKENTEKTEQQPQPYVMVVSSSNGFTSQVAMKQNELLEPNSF
Sequence of HSF1 (Q00613 whole entry): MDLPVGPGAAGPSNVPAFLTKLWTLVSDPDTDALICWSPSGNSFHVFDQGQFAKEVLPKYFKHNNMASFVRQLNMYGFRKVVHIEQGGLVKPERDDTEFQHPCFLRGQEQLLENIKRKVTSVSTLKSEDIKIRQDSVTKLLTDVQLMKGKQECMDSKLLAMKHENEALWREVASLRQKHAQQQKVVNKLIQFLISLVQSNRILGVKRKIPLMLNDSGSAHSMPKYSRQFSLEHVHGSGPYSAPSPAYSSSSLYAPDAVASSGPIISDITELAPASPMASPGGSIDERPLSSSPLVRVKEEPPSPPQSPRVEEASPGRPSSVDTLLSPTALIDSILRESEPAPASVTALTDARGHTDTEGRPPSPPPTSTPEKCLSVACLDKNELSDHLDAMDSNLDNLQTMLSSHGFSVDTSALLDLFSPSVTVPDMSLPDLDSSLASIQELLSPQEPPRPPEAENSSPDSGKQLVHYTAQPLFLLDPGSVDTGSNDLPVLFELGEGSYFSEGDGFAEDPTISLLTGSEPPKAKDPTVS
Sequence of ETV5 (P41161 whole entry): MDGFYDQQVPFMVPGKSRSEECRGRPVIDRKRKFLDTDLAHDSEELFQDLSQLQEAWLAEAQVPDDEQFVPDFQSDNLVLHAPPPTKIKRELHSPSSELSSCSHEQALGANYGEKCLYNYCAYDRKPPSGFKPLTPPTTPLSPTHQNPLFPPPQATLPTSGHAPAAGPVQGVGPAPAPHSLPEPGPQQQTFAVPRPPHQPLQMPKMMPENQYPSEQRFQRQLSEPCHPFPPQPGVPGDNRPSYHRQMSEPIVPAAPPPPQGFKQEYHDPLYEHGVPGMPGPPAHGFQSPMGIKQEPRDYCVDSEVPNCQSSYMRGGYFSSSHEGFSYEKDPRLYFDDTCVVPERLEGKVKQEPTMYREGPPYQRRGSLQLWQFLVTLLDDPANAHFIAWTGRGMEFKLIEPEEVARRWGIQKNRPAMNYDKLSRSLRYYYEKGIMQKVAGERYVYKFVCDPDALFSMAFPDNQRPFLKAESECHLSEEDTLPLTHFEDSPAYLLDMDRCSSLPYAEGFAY
Sequence of ELF4 (Q99607 whole entry): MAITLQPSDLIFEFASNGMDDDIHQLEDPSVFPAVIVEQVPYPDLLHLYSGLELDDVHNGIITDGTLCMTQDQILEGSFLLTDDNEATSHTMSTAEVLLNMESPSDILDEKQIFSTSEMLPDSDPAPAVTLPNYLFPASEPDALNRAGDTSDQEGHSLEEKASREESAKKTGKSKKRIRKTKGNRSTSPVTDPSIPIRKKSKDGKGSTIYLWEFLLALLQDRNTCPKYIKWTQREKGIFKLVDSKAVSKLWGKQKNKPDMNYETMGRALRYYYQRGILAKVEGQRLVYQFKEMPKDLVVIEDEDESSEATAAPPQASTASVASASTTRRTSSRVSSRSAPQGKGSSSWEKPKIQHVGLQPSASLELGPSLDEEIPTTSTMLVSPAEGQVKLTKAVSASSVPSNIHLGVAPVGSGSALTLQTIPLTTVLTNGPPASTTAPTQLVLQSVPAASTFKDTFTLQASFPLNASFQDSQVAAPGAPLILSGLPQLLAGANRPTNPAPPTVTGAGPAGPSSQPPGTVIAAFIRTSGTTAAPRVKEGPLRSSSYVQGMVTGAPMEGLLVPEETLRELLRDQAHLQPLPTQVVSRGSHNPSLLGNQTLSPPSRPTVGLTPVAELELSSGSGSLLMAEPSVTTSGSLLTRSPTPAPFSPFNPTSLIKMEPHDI
Sequence of CRX (O43186 whole entry): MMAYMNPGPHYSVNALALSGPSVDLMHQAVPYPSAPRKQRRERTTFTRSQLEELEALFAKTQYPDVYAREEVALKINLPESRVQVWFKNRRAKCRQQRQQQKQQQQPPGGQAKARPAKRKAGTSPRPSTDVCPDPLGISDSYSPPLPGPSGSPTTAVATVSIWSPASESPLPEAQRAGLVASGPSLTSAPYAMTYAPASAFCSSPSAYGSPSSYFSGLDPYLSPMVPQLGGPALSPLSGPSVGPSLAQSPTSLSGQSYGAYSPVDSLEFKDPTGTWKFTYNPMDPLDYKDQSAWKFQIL
Sequence of ETV1 (P50549 whole entry): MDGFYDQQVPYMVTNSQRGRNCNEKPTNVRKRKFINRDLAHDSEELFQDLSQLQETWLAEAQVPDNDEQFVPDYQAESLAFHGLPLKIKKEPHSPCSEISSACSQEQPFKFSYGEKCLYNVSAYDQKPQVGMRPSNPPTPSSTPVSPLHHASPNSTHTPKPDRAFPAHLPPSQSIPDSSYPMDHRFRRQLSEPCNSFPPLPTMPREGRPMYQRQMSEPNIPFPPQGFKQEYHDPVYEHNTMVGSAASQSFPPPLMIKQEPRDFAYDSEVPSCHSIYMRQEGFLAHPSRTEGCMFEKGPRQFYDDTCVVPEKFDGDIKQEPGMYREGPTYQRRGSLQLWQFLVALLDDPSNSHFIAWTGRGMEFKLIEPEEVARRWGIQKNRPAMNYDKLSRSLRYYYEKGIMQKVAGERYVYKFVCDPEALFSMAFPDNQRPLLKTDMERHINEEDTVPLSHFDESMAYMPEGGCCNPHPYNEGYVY

Regarding CGCTTA, the binding signal with FLI1 was 1.32 fold enrichment (6-mer frequency, TF over GST control); with ELK1, 1.26 fold enrichment (6-mer frequency, TF over GST control); in the assay with GABPA, 1.17 fold enrichment (6-mer frequency, TF over GST control); with ERG, 1.15 fold enrichment (6-mer frequency, TF over GST control); with ELF1 it was 1.32 fold enrichment (6-mer frequency, TF over GST control); with EHF, 1.18 fold enrichment (6-mer frequency, TF over GST control). For the same sequence, the binding signal with SPI1 is 1.24 fold enrichment (6-mer frequency, TF over GST control); with SPIB it was 1.41 fold enrichment (6-mer frequency, TF over GST control); with ELK3 it was 1.15 fold enrichment (6-mer frequency, TF over GST control); in the assay with FEV, 1.2 fold enrichment (6-mer frequency, TF over GST control); with ETV5, 1.29 fold enrichment (6-mer frequency, TF over GST control); with HSF1, 1.53 fold enrichment (6-mer frequency, TF over GST control). The binding signal with SPIC was 1.22 fold enrichment (6-mer frequency, TF over GST control); with ELF4, 1.29 fold enrichment (6-mer frequency, TF over GST control); with ELK4 it was 1.32 fold enrichment (6-mer frequency, TF over GST control); in the assay with ETV2, 1.1 fold enrichment (6-mer frequency, TF over GST control); with ELF3, 1.29 fold enrichment (6-mer frequency, TF over GST control); with CRX, 2.11 fold enrichment (6-mer frequency, TF over GST control). Further, the binding signal with ETV1 is 1.24 fold enrichment (6-mer frequency, TF over GST control).
